In the library only some 1.5% were active in any assay of this set; here they are far more common.
Efflux pump inh: antifungal efflux pump inhibition, Nile Red retention; S. cerevisiae Candida pump triplex; inhibition, % at 10 µM; hit rate 0.44% among 330,000; AID 485275;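 active means plate passing quality check with inhibition over a set limit, or well fluorescence over plate mean plus 4 SD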;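 further: Nile Red retained in pooled yeast measured as flow cytometry median fluorescence; 0% = buffer negative control and 100% = Enniatin B positive control; higher means more Nile Red kept so more efflux inhibition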
HDAC3 inh: human HDAC3 inhibition | recombinant HDAC3, fluorogenic peptide/trypsin coupled, fluorescence | inhibition, % at 8.3 µM | hit rate 0.15% among 320,000; in the data active means inhibition above about 26%, passing the limit was not always enough
NALP1 yeast inh: blocks the NALP1 inflammasome reconstituted in yeast; hit rate 0.61% among 280,000; inhibition, % at 10 µM; S. cerevisiae NALP1/ASC/caspase-1 growth, X-gal OD620, 72 h; in the data active means inhibition mostly above about 24%, no sharp cut-off; inactive means mostly below about 32%
GASC-1 inh: human JMJD2C demethylase inhibition | Q9H3R0 | GST-JMJD2C(1-420) H3K9me3 demethylation, DELFIA europium | inhibition, % at 2.35 µM | hit rate 0.069% among 330,000 | AID 2099;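 active means more than half of a compound's replicate wells show inhibition beyond 50%, single wells judged on their own value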;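 further: signal counts dimethyl H3K9 product captured on neutravidin plate; 0% = median of DMSO wells and 100% = 0.3 times that DMSO median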
Target sequence (Q9H3R0 1-420 limits assumed): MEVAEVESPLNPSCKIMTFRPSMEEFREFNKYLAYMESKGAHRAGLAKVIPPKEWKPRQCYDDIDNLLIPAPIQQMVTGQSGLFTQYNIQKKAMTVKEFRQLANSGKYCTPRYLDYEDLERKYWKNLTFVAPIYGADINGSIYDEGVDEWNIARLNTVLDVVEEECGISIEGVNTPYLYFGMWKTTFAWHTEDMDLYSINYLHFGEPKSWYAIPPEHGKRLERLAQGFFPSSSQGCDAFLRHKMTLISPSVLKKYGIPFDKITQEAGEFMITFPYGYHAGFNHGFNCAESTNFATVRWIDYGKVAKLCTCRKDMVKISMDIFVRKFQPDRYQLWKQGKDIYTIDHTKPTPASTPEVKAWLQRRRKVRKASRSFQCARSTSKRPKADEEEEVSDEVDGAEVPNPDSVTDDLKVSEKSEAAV
NLRP3 yeast inh: NALP3 inhibition in yeast. hit rate 0.39% among 330,000. inhibition, % at 10 µM. Yeast reconstituted NLRP3/ASC/caspase-1, beta-gal luminescence, 24 h. AID 2825;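 active means inhibition of 50% or more; inactive means inhibition below 50%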;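 further: plate controls were induced DMSO wells for no effect and uninduced yeast grown without galactose for full effect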
PolyA inhibitor: inhibitors of polyadenylation in S. cerevisiae; S. cerevisiae SKY197-pL101 polyadenylation reporter, beta-gal luminescence; efflux-impaired pdr1/pdr3 knockout yeast; score 100 = 6 SD above DMSO; activity score, % at 12 µM; hit rate 0.02% among 300,000;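 active means lowest replicate activity score at least 50, where 100 means six control SD above control mean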;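 further: yeast exposed to compound for 9 h at 30 °C; higher score means more reporter readthrough which indicates perturbed polyadenylation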
NALP3 yeast conf: confirmation of NALP3 inhibitors in yeast; yeast expressing human NALP3, luminescence; inhibition, % at 10 µM; hit rate 81% among 1,300; AID 435006; shares compounds with NLRP3 yeast inh; in the data active means inhibition above about 48%
Casp1-ASC yeast: active in yeast caspase-1-ASC counter-screen for NALP3 inhibitors; shares compounds with NLRP3 yeast inh; yeast expressing Caspase-1-ASC, luminescence counter screen; inhibition, % at 10 µM; hit rate 66% among 1,000; AID 488784
NALP3 retest: yeast NALP3 inhibition, confirmed on retest. yeast expressing human NALP3, luminescence read-out. hit rate 53% among 1,000. inhibition, % at 10 µM. shares compounds with NLRP3 yeast inh
Starred values were filed as active, the others as inactive; / = not tested or not shown. Unless noted, no stated cut-off is given here; in the data, active means inhibition above about 50%; inactive means the rest.

SMILES	Efflux pump inh	HDAC3 inh	NALP1 yeast inh	GASC-1 inh	NLRP3 yeast inh	PolyA inhibitor	NALP3 yeast conf	Casp1-ASC yeast	NALP3 retest
O=C(NNC(=O)c1ccccc1F)c1ccc(-c2ccc(Cl)cc2)o1	0	/	/	-6	54*	17	59*	8	49
CC(=O)c1ccc(N2CCN(C(=O)Nc3ccc(Cl)cc3)CC2)cc1	0	7	8	-10	8	-4	/	/	/
O=C1/C(=C/c2cccs2)SC(=S)N1c1cccc(O)c1	0	3	-3	-1	81*	0	88*	94*	88*
CNc1nc(N)c([N+](=O)[O-])c(Nc2cccc(Cl)c2)n1	0	-11	6	5	60*	-45	66*	/	/
O=C(Nc1ccc(-c2nc3ccccc3o2)cc1)C1CCCO1 (centres undefined)	0	0	8	1	55*	-33	72*	60*	41
COC(=O)c1ccc(-c2nc3ccccc3[nH]2)cc1	-1	-333	46	-4	63*	0	38	/	/
O=C(CSCc1cc(=O)n2ccsc2n1)Nc1ccc(F)cc1	0	3	5	-5	-7	2	/	/	/
Cc1cccc2c1-c1sc(C(=O)Nc3ccccc3N3CCN(C)CC3)cc1CO2	0	4	/	0	55*	-7	64*	/	/
Cc1ccc(OC(=O)c2ccc(C)c(C)c2)cn1	0	2	5	141	54*	-17	54*	75*	45
CNCCCOc1ccc(C(C)(C)c2ccccc2)cc1	/	/	15	-20	/	-6	/	/	/
Cc1csc(=O)n1CC(=O)OCC(=O)NC(C)c1ccc(F)cc1 (centres undefined)	0	-2	/	-6	-3	/	/	/	/
CCC(NS(=O)(=O)c1ccc2c(c1)Cc1cc(S(=O)(=O)NC(CC)C(=O)O)ccc1-2)C(=O)O (centres undefined)	0	5	7	-5	19	8	/	/	/
O=c1c2ccccc2ncn1-c1ccc([N+](=O)[O-])cc1Cl	0	-1	-6	-3	26	-10	/	/	/
c1ccc(Cn2ncc3c(Nc4ccccc4)ncnc32)cc1	0	/	/	-6	18	-4	/	/	/
CN(C)CCCN(C(=O)c1cc(-c2cccs2)nc2ccccc12)c1nc2ccc(F)cc2s1	0	/	29	-17	52*	-4	65*	50*	46
Nn1c(SCc2ccc(Br)cc2)nnc1-c1ccccn1	0	5	1	10	65*	28	67*	54*	56*
CC(C)(C)Nc1ncnc2c1cnn2-c1ccccc1	0	-1	/	-7	66*	-1	74*	80*	73*
Cc1c(C(=O)N2CC3(CC(c4cccc(NC(=O)[C@H]5CCC(=O)N5)c4)=NO3)C[C@@H]2C(N)=O)cc([N+](=O)[O-])cc1[N+](=O)[O-] (some centres undefined)	0	5	-19	1	4	-13	/	/	/
Cc1ccc2oc(/N=C(\N)NC(=O)C(C)(C)C)nc2c1	0	-5	15	-12	71*	-5	58*	45	47
CCSC1(SCC)N=C(N)C2(C#N)C(c3ccc(F)cc3)C12C#N (centres undefined)	0	7	15	9	59*	-7	50*	65*	47
CCCNC(=O)c1cc2cc([N+](=O)[O-])ccc2s1	0	2	14	28	52*	16	41	44	38
O=C(Nc1cccc(Cl)c1)c1cccc(Oc2ccc([N+](=O)[O-])cc2Cl)c1	0	-3	16	2	31	-10	/	/	/
COc1cc(OC)cc(C(=O)O/N=C(\N)c2ccncc2)c1	0	0	24	-7	6	-24	/	/	/
CCN(CC)CCCN(C(=O)c1ccco1)c1nc(-c2ccc(Cl)cc2)cs1	0	4	22	-2	51*	-2	54*	46	38
COc1ccccc1-c1nnc2sc(-c3ccc(N(C)C)cc3)nn12	0	9	40	3	27	-14	/	/	/
COc1ccc(CC(=O)Nc2ccc(-c3noc(-c4cc(OC)c(OC)c(OC)c4)n3)cc2)cc1	0	-11	4	/	58*	/	24	/	/

Screening data: PubChem BioAssay, several laboratories
